Experimental data taken from the supplement of paper PMC12636033.
± gives the standard deviation of the averaged measurements. In all, about 33,000 sequences were measured (“E-score (rank enrichment, -0.5 to 0.5)”: median about -0.0043, highest 2% from about 0.24 on). For the sample, the highest values were picked, then their nearest neighbours and some sequences at random.

Test system: 2Sp-muMax20 (muMax20 with two 2,6-bis(methyl)pyridine Cys staples)
Assay: PBM 8-mer E-score (E-score (rank enrichment, -0.5 to 0.5)); higher = stronger preferential binding
Method: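 Protein binding microarray (universal PBM chip covering all 10-mers in fixed probe flanks) with chemically synthesized human Max(13-93) bHLH-LZ analogs (not full-length Max) bearing noncanonical residues (hArg, Tha, Aib, Nle at 65) and aromatic Cys staples. Read-out per 8-mer (and its reverse complement): E-score (rank-based enrichment, -0.5 to 0.5) and Z-score of median probe intensity.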

| Sequence | PBM 8-mer E-score |
| --- | --- |
| ATGATACC | 0.11 ± 0.016 |
| GTATTAAA | 0.134 ± 0.014 |
| TACAGGTA | 0.0603 ± 0.031 |
| TAGGGACA | -0.0107 ± 0.063 |
| ATAATTAA | 0.183 ± 0.096 |
| CTAACACA | 0.0336 ± 0.063 |
| CAGAGGTC | -0.182 ± 0.051 |
| CCCACCAA | 0.127 ± 0.019 |
| ATCAATTG | 0.255 ± 0.068 |
| ATGTATAA | 0.277 ± 0.046 |
| GCCACGGC | -0.219 ± 0.036 |
| CGATCCTC | -0.0245 ± 0.032 |
| GTATAAGA | 0.171 ± 0.024 |
| CTACACTA | 0.111 ± 0.081 |
| GTATATAA | 0.125 ± 0.0038 |
| GCTGTTCA | 0.0277 ± 0.084 |
| GCAATTGA | 0.0718 ± 0.079 |
| ATGATATG | 0.199 ± 0.075 |
| ATAAGGAT | 0.258 ± 0.011 |
| CACGTGGA | 0.398 ± 0.033 |
| GAGTTATA | 0.104 ± 0.048 |
| CGCGCGTA | 0.176 ± 0.021 |
| CCGTGCTC | -0.119 ± 0.14 |
| CAATATGA | 0.189 ± 0.055 |
| AATATAGC | 0.168 ± 0.047 |

| Sequence | PBM 8-mer E-score |
| --- | --- |
| CGACTCCC | -0.0206 ± 0.024 |
| AAAACATA | 0.0989 ± 0.11 |
| AGGTTCTA | -0.106 ± 0.0063 |
| AAAAGAAA | 0.0569 ± 0.052 |
| TCCCCCAA | -0.174 ± 0.034 |
| CTAAATAA | 0.126 ± 0.07 |
| CACCTTTA | -0.0135 ± 0.041 |
| AAATATTC | 0.249 ± 0.043 |
| GTGTATAA | 0.103 ± 0.024 |
| ATCAATTC | 0.159 ± 0.024 |
| ATCTCACA | 0.141 ± 0.066 |
| ACGTGGCT | 0.238 ± 0.019 |
| AAAATGAG | 0.267 ± 0.012 |
| ATCCCCAG | 0.0388 ± 0.058 |
| GGTGGGTA | 0.249 ± 0.035 |
| CTGCATTA | 0.107 ± 0.025 |
| GGAGGTGA | -0.109 ± 0.038 |
| CAATTATA | 0.176 ± 0.028 |
| ACCCCACA | 0.239 ± 0.02 |
| AACCTCTG | -0.064 ± 0.059 |
| GCCAGTCC | -0.152 ± 0.14 |
| GTAGGGGA | 0.29 ± 0.033 |
| CGAAGTGC | 0.0928 ± 0.034 |
| AGGGTATG | 0.178 ± 0.066 |
| ATATTTAA | 0.334 ± 0.019 |

| Sequence | PBM 8-mer E-score |
| --- | --- |
| CTAATTAA | 0.0684 ± 0.14 |
| GTTATAAA | 0.154 ± 0.051 |
| ACGTCAGT | -0.191 ± 0.0086 |
| AATCTATC | 0.061 ± 0.099 |
| AGGTTGCC | -0.164 ± 0.035 |
| CCAAAGGA | -0.134 ± 0.0027 |
| CCCCACAG | -0.0544 ± 0.039 |
| AACGCGAG | 0.0185 ± 0.046 |
| AATTATAG | 0.148 ± 0.082 |
| GCCGTTCC | -0.21 ± 0.089 |
| AACATAAG | 0.0487 ± 0.042 |
| AGTCGGGC | -0.144 ± 0.022 |
| AAGCGCTA | 0.0638 ± 0.1 |
| AGTAACAT | 0.294 ± 0.018 |
| ACTAGCAC | 0.0515 ± 0.15 |
| ATCACGTC | 0.0413 ± 0.035 |
| AATGTGGC | 0.124 ± 0.005 |
| ATAGCATC | 0.118 ± 0.015 |
| ACGTGTAC | 0.132 ± 0.017 |
| CACGCGCG | 0.261 ± 0.051 |
| CACGGCGA | -0.0774 ± 0.0095 |
| GGTTTTTA | 0.118 ± 0.05 |
| ATTAGAAT | 0.248 ± 0.033 |
| ATTTAAAG | 0.0431 ± 0.059 |
| CACCATTA | -0.0267 ± 0.11 |

| Sequence | PBM 8-mer E-score |
| --- | --- |
| AGGGTATA | 0.24 ± 0.0057 |
| ATAAAGCA | 0.241 ± 0.014 |
| GTGCGTTA | 0.00978 ± 0.021 |
| ATGTACTG | 0.0436 ± 0.099 |
| GCGCGCAC | 0.203 ± 0.035 |
| TGACATAA | 0.128 ± 0.05 |
| CCATATGC | 0.134 ± 0.054 |
| CGAGGCTC | -0.224 ± 0.035 |
| ATGATACA | 0.274 ± 0.042 |
| GATCAGAA | -0.0464 ± 0.015 |
| AACACGTA | 0.0789 ± 0.055 |
| ACCTGGTA | -0.129 ± 0.0054 |
| CCCTCCCC | 0.142 ± 0.11 |
| CTGCATAC | 0.0466 ± 0.068 |
| CGGCCTTC | -0.124 ± 0.097 |
| TAGAATGA | 0.207 ± 0.064 |
| ACCTTAAT | 0.0925 ± 0.027 |
| TATAAATA | 0.203 ± 0.1 |
| CAATGTGA | 0.146 ± 0.013 |
| ATAATATA | 0.194 ± 0.04 |
| ACCCCCAA | -0.142 ± 0.059 |
| ACGTGATA | 0.222 ± 0.02 |
| AACATAGG | 0.0986 ± 0.084 |
| CGAGGGGA | 0.021 ± 0.025 |
| GACTAGCC | -0.0736 ± 0.047 |

| Sequence | PBM 8-mer E-score |
| --- | --- |
| ATGAGGGA | 0.0977 ± 0.073 |
| TGAATCAA | 0.1418 ± 0.00071 |
| CAACGGCC | -0.302 ± 0.033 |
| CCTGCCCG | -0.0476 ± 0.0022 |
| GAAGCCGA | -0.13 ± 0.0099 |
| CCGCCCCA | 0.344 ± 0.054 |
| CTAATTAG | -0.0106 ± 0.077 |
| AAATGATT | -0.0058 ± 0.064 |
| ACGTCCCG | -0.326 ± 0.046 |
| ATAATTGA | 0.2552 ± 0.0018 |
| ATATATCC | 0.285 ± 0.096 |
| GAGTCAAA | -0.0157 ± 0.11 |
| AGATACCG | -0.166 ± 0.039 |
| ATGATACG | 0.271 ± 0.071 |
| ACCAAAGC | 0.0731 ± 0.02 |
| CTCATGAC | 0.0229 ± 0.022 |
| ACCCCTGG | -0.144 ± 0.039 |
| AGATTGGA | 0.0807 ± 0.089 |
| ATTACAGC | -0.033 ± 0.008 |
| CGCGCGCC | 0.243 ± 0.006 |
| ATAAAACA | 0.244 ± 0.067 |
| GGATGACA | -0.0339 ± 0.094 |
| ACAATACC | 0.273 ± 0.015 |
| GAAGGAGA | 0.246 ± 0.023 |
| CTTATAAC | 0.0403 ± 0.076 |

| Sequence | PBM 8-mer E-score |
| --- | --- |
| AATCAGCC | 0.0385 ± 0.041 |
| ACTGAGGG | -0.0464 ± 0.034 |
| CTACCCCA | 0.283 ± 0.011 |
| AGTAATAT | 0.25 ± 0.05 |
| ACATTATC | 0.159 ± 0.038 |
| GCTGAGAA | -0.111 ± 0.028 |
| CATTGATA | 0.179 ± 0.1 |
| GCGACCCA | -0.125 ± 0.0022 |
| ACACGCGT | 0.272 ± 0.021 |
| AATGTATC | 0.151 ± 0.022 |
| ACCCACGT | 0.284 ± 0.0034 |
| ATCGATCA | 0.0704 ± 0.044 |
| AACGCGCG | 0.263 ± 0.023 |
| CATGATTA | 0.24 ± 0.025 |
| GACGGGCA | -0.0942 ± 0.011 |
| GGCACCAA | 0.0196 ± 0.084 |
| CAGCTGGC | 0.00279 ± 0.062 |
| CGAATGCG | 0.0188 ± 0.013 |
| GTGTACTA | 0.0822 ± 0.031 |
| ACCTGCCA | -0.188 ± 0.047 |
| ATGTTTAG | 0.22 ± 0.022 |
| ACACCGAA | -0.0827 ± 0.029 |
| CCGCACCG | -0.232 ± 0.037 |
| ATTACAGG | 0.312 ± 0.042 |
| AACAATAA | 0.134 ± 0.036 |

| Sequence | PBM 8-mer E-score |
| --- | --- |
| AAAAAGCC | 0.0819 ± 0.062 |
| ACCCACCA | 0.178 ± 0.043 |
| CCACACTC | 0.00608 ± 0.081 |
| ACACCATG | 0.0073 ± 0.025 |
| CATATACG | 0.0657 ± 0.013 |
| CATTTCAC | 0.0886 ± 0.049 |
| CGGATAAC | -0.215 ± 0.003 |
| GTACAGTA | 0.137 ± 0.034 |
| CCGTGGAC | -0.2957 ± 0.0024 |
| ATTAATCA | 0.259 ± 0.059 |
| CGCGGGGA | 0.00762 ± 0.0032 |
| AGCGTGAC | 0.0983 ± 0.058 |
| ACATACGA | 0.237 ± 0.049 |
| ACCATGCT | 0.211 ± 0.0076 |
| AAAAGTGG | 0.159 ± 0.0062 |
| GACATGAC | 0.00058 ± 0.047 |
| GAAACGGC | -0.0635 ± 0.06 |
| AGCATACG | 0.02 ± 0.039 |
| ATCCAGTG | -0.0872 ± 0.065 |
| ATTATGTC | -0.0254 ± 0.039 |
| CAGCGAAA | -0.113 ± 0.0075 |
| ATACTGTC | 0.183 ± 0.041 |
| CCCAAACC | 0.0283 ± 0.012 |
